Consider 3 compounds from PubChem BioAssay (NCI).

The panel holds about 83,000 compounds, 20% with a hit somewhere; the sample as a whole holds those more often.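 Percent growth is the endpoint: 0 to 100 indicates growth inhibition (40 means 60% inhibition), 0 means no net growth, and negative values indicate cell death.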 Unmarked numbers belong to inactive results. The source made the active and inactive calls. Rule for the calls: active = growth percent below 10; inactive = the rest.

The subject of the assay is HL-60(TB) leukemia. Briefly: NCI-60 one-dose screen, 48 h (100 = growth as untreated, 0 = no growth, -100 = all killed). Conditions: 10 µM unless noted.
For `O=C1CNCCN1`, the growth was 99.5%.
For `NC(CSC(c1ccccc1)(c1ccccc1)c1ccccc1)C(=O)O` (stereo not drawn), the growth is -0.908% (active).
As to `CSc1nn(-c2ccccc2)c2ncnc(Oc3ccc(C)cc3)c12`, the growth was 98.3%.
